# Assay outcomes (PubChem)
# Sfp PPTase inh: inhibitors of Bacillus subtilis Sfp phosphopantetheinyl transferase; Q9F4F7; Biochemical Sfp PPTase activity, qHTS; Potency, µM, for the others: largest response in the series, negative = inhibition, usual class: inhibitors; hit rate 3.5% among 310,000; AID 1490;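 further: the enzyme is Sfp with the accession as filed and its product quenches rhodamine fluorescence; 0% = enzyme reaction without inhibitor and -100% = no enzyme wells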
#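 Reaction rates are the 30-min fluorescence difference (ex 525, em 598 nm) in wells containing 15 nM Sfp, 5 uM rhodamine-CoA and 12.5 uM BHQ-2-YbbR at pH 7.6 with 10 mM MgCl2.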
# PLK1 PBD inh: blocks phosphopeptide binding to human PLK1 polo-box domain; Plk1 PBD binding of FITC phosphopeptide, fluorescence polarization; hit rate 2.8% among 360,000; Potency, µM, without a hit: max response, negative = inhibition, usual class: inhibitors; further: series mostly up to about 57 µM; on the % scale 0 is the no-effect control and ±100 the full control effect; nearly all actives have a fitted effect of over 65% in size
# G9a block: G9a (human) methyltransferase inhibition | AID 504332 | hit rate 8.8% among 350,000 | Q96KQ7 | Potency, µM (titrated, usually from 102 µM), for the others: at the highest dose activity, negative = inhibition, most hits filed as inhibitors | G9a H3K9 monomethylation, AlphaScreen, 2 h; further: on the % scale 0 is the no-effect control and ±100 the full control effect; nearly all actives have a fitted effect of over 75% in size
#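 Quantitative HTS format: methyltransferase activity on a biotin-tagged H3K9 peptide is measured by AlphaScreen, using a rabbit anti-monomethyl-H3K9 antibody with streptavidin donor and anti-IgG acceptor beads. Final levels are 20 nM enzyme, 500 nM peptide, 20 uM SAM; 2 h RT.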
# JMJD2A Tudor inh: inhibitors of human JMJD2A Tudor domain. hit rate 4.4% among 390,000. AlphaScreen JMJD2A-Tudor / H3K4me3 peptide binding. O75164. Potency, µM (top dose mostly 114 µM), inactives show top-dose activity change, negative = inhibition, actives largely listed as inhibitors; further: on the % scale 0 is the no-effect control and ±100 the full control effect; nearly all actives have a fitted effect of over 50% in size
# HP1b chromo inh: blocks HP1-beta chromodomain binding to methylated histone tails. AlphaScreen HP1-beta / biotin-H3K9me3 peptide binding. hit rate 0.56% among 390,000. P83916. Potency, µM (series often up to 114 µM), for the others: at the highest dose activity change, negative = inhibition, hits mostly inhibitors. AID 540317; further: nearly all actives have a fitted effect of over 70% in size
#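 Compound inhibition of the preformed complex between 50 nM HP1-beta and 50 nM biotinylated H3K9me3 peptide was read by AlphaScreen. Buffer was PBS pH 7.4 with 0.01% Tween-20. Incubations ran 30 min at room temperature, with 10 ug/mL donor/acceptor beads.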
# BAZ2B inh: BAZ2B (human) inhibition; Q9UIF8; AlphaScreen BAZ2B-H3K14Ac peptide displacement; Potency, µM (doses to about 114 µM), without a hit: at the top dose activity change, negative = inhibition, most hits filed as inhibitors; hit rate 4.4% among 360,000; AID 504333; further: on the % scale 0 is the no-effect control and ±100 the full control effect; nearly all actives have a fitted effect of over 60% in size
# Target sequence (Q9UIF8 whole entry, looked up): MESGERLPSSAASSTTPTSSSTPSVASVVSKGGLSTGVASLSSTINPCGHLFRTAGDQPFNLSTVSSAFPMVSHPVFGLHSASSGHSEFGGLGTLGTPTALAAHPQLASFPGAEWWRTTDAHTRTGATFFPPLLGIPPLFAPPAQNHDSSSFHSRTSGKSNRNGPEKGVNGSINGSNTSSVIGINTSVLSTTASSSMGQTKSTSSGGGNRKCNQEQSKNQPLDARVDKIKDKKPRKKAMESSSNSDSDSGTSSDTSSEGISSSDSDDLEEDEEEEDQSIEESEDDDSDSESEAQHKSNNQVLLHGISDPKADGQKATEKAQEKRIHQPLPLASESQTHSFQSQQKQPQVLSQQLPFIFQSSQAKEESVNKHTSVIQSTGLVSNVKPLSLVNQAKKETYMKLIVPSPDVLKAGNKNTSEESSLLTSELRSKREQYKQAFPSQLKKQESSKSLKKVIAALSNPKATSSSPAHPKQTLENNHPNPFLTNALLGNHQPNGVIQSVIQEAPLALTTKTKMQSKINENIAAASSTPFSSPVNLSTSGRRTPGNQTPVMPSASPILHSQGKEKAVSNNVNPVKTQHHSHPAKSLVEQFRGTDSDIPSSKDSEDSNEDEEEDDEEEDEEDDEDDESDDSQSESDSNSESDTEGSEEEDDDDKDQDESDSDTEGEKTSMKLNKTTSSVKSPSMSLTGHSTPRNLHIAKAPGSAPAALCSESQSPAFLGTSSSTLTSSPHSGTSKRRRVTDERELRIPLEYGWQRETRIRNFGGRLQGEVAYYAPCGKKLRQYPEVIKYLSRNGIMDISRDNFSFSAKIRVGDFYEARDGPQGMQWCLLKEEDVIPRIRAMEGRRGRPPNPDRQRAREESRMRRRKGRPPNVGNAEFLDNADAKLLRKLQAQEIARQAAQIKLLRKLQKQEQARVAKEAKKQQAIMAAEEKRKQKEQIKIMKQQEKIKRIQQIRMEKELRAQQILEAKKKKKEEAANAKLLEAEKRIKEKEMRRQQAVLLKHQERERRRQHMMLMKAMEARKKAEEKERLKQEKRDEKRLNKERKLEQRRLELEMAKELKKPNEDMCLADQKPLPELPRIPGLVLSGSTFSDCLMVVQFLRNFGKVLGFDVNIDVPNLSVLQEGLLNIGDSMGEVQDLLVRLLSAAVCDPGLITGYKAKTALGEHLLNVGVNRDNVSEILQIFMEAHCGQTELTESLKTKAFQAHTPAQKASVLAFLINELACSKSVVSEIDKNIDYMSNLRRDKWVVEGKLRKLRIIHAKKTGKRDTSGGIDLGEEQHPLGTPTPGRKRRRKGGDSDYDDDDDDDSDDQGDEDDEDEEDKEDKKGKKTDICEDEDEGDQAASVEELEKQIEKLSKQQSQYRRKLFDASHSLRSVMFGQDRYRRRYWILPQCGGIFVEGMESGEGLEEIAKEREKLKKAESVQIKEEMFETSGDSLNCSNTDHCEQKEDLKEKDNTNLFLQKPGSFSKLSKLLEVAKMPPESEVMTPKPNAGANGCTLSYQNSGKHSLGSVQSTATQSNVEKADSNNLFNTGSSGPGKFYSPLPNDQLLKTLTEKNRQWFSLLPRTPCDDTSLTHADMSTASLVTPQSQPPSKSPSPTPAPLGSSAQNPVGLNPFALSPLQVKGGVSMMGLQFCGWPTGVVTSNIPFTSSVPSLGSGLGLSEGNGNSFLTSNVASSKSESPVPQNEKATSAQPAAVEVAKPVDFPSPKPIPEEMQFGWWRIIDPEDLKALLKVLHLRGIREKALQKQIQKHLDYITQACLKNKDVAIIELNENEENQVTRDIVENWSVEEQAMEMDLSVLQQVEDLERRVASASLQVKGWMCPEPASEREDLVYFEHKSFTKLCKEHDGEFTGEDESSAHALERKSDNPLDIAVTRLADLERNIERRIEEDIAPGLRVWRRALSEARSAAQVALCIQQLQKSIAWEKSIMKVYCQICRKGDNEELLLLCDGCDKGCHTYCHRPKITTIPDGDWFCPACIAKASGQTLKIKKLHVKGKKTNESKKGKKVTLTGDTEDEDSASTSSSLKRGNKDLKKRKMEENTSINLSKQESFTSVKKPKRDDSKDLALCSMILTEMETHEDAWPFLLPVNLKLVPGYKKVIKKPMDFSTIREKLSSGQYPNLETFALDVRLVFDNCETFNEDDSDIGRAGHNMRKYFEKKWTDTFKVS
#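 Compounds, titrated to a top concentration of 110 uM, were incubated 30 min at room temperature with preformed BAZ2B/acetyl-K14 H3 peptide complex (50 nM each). Proximity signal was measured by AlphaScreen after 20 min with beads.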
# * hit, by the source's call; ? = inconclusive; nt = no result given; ! = a repeat was not active; [ ] = dose if it differs, or a comment. Compounds with a hit are over-represented: about 12% of the library has one in this group of screens. The call rests on the fitted dose curve; in most records, active means well fitted curve in the direction sought with a large enough effect; inconclusive means small, poorly fitted or top-dose-only effect, or another doubt; inactive means no such curve, though single readings can be large; an effect the other way counts as inactive or inconclusive. Potency means the concentration at half of the fitted maximal effect.
SMILES,Sfp PPTase inh,PLK1 PBD inh,G9a block,JMJD2A Tudor inh,HP1b chromo inh,BAZ2B inh
Cc1ccc(NC(=O)COC(=O)CCC(=O)c2ccc(C(C)(C)C)cc2)c([N+](=O)[O-])c1,-7.9%,-11.1%,11.2µM*,?,?,?
CC(=O)C1=C(O)C(=O)N(CCc2c[nH]c3ccccc23)C1c1ccc(O)cc1 (stereo not given),15.4%,-9.4%,-23.0%[59 µM],89.1µM*,8.0%,-30.9%
O=C(Cc1sc(-c2ccccc2)nc1-c1ccccc1)Nc1ccccc1,8.5%,-4.1%,12.2%[12.7 µM],-11.2%,25.6%,-3.8%
NC(=O)C1CCCN(C(=S)NCc2ccc3c(c2)OCO3)C1 (stereo not given),14.9%,?,50.1µM*,-5.0%,22.3%,0.1%
Brc1cccc(OCCN2CCOCC2)c1,-17.1%,-17.9%,8.91µM*,5.62µM*,?,50.1µM*
O=C(Nc1ccccc1F)c1ccc(Cn2nc(N3CCN(c4ccccc4)CC3)ccc2=O)o1,nt,nt,?,50.1µM*,8.1%,31.6µM*
CCNc1nc(NCC)nc(C(=O)Nc2ccccc2)n1,6.1%,-7.9%,7.7%[0.501 µM],79.4µM*,58.4%,10µM*
CCOc1cccc2cc(C(N)=O)c(=N)oc12,18.0%,-6.2%,31.6µM*,-3.0%,27.6%[57 µM],-4.4%
CC1(C)CC2CC(C)(CN2Cc2c(O)ccc3ccccc23)C1 (stereo not given),-0.8%,?,10µM*,-27.2%,16.5%,-9.4%
COCC(=O)n1nc(-c2ccccc2)nc1NCc1ccc(N(C)C)cc1,5.5%,-4.2%,-3.9%[12.7 µM],35.5µM*,50.1µM*,31.6µM*
COc1cc2ccccc2cc1C(=O)N1CCN(c2nc3c(F)cc(F)cc3s2)CC1,nt,nt,-12.5%[59 µM],-30.2%,3.1%,-22.7%
O=C(C[C@H]1C/C=C\CC[C@H](Cc2ccc(F)cc2)C(=O)OC[C@@H]2CCCN2C1=O)N[C@H](CO)Cc1ccccc1,nt,-3.9%,nt,-10.0%,84.3%,nt
Cc1ccc(N/N=C2\CC(=O)c3ccccc32)cc1Cl,-14.5%,nt,nt,nt,nt,11.2µM*
Cc1cccc(OCCn2cnc(Cl)c2Cl)c1,3.8%,-5.4%,-44.1%,-19.3%,-18.5%,28.2µM*
CC(=O)c1sc(Nc2cccc(C)c2)nc1C,11.7%,-3.5%,38.7%,0.0%,45.3%,50.1µM*
Cc1c(NC(=O)c2c(N)sc3c2CCCC3)c(=O)n(-c2ccccc2)n1C,28.2µM*,?,?,-13.1%,23.8%,10.4%
Cc1ccc(S(=O)(=O)NCCC(=O)N2CCC(C)CC2)cc1,nt,-0.4%,6.9%[59 µM],-11.0%,29.8%,-6.1%
O=C(COC(=O)c1ccc([N+](=O)[O-])o1)Nc1ncc(Cl)cc1Cl,nt,-23.7%,nt,-20.8%,-11.7%,nt
CCOc1ccc(NC(=O)c2c(NCc3cccs3)sc3c2CCC(C)C3)cc1 (stereo not given),nt,nt,?,?,25.7%,-37.7%
COC(=O)[C@@]1(C)CCC[C@@]2(C)c3ccc(O)c(C(C)C)c3CCC21 (stereo not given in full),29.3%,nt,-38.5%[2.33 µM],nt,nt,nt
CC(=O)Nc1cccc(NC(=O)CSc2nnc(Cc3cccn3C)n2-c2ccc(F)cc2)c1,-23.2%,-2.2%,?,?,-13.9%,?
Cc1ccc(N=C(N(C)C)P(=O)(N(C)C)N(C)C)c(C)c1,10.0%,-1.5%,-0.4%,-4.9%,20.8%,-1.4%
CCOC(=O)c1c(NC(=O)COc2cccc(C(F)(F)F)c2)sc2c1CCCCC2,nt,nt,5.62µM*,-15.0%,-21.0%,-7.1%
Cc1cc(C)n2ncc(C(=O)NCC(C)C)c2n1,nt,nt,nt,0.7%,nt,nt
CN(C)CCCN(C(=O)c1ccc([N+](=O)[O-])s1)c1nc2cc3c(cc2s1)OCCO3,2.3%,-4.8%,44.7µM*,?,-21.7%,?
SMILES,Sfp PPTase inh,PLK1 PBD inh,G9a block,JMJD2A Tudor inh,HP1b chromo inh,BAZ2B inh
N=C(N)c1ccc(N)cc1,nt,-14.7%,1µM*!,-2.2%,53.5%,-1.3%
CC1=NN(c2ccccc2)C(=O)C1(C)C,12.6%,-2.9%,-0.7%[59 µM],-5.4%,15.5%,2.8%
Cc1cccc(NC(=O)C(NS(=O)(=O)c2ccc3c(c2)CCC(=O)N3)c2ccccc2)n1 (stereo not given),-28.6%,12.6µM*,22.4µM*,?,24.7%,0.7%
COc1ccc(S(=O)(=O)NCC(c2cccs2)S(=O)(=O)c2ccccc2)cc1OC (stereo not given),nt,nt,8.2%[59 µM],-2.9%,31.7%,-0.3%
COc1ccc(OC)c(NC(=O)CN(C)CC(=O)Nc2ccccc2Br)c1,?,-11.5%,7.94µM*,8.91µM*,-3.3%,44.7µM*
Cc1ccccc1C(=O)NCCNC(=O)c1ccccn1,15.3%,-18.7%,17.2%,-7.7%,9.4%,-0.2%
CC(=O)NC(NC(=S)Nc1ccc(S(N)(=O)=O)cc1)C(Cl)(Cl)Cl (stereo not given),14.9%,-15.2%,44.7µM*,-10.5%,37.7%,-5.0%
OC(CNCCc1ccc(C(F)(F)F)cc1)COc1cccc2ccccc12 (stereo not given),25.1µM*,-9.8%,-16.1%[59 µM],-23.9%,19.0%,-5.3%
CCOc1ccc(/C=C2\SC(=S)N(CCC(=O)N(CCO)c3ccccc3)C2=O)cc1,?,0.7%,15.8µM*,?,-25.4%,?
COc1ccc(/C=C2\SC(=O)N(CCC(=O)N3CCN(C)CC3)C2=O)cc1,12.1%,-0.5%,4.0%,-7.9%,23.3%,-6.4%
CN(C(=O)c1cccc(NC(=O)Cc2ccc([N+](=O)[O-])cc2)c1)C1CC1,nt,-3.6%,nt,-19.7%,38.9%,nt
CC(C)(S)[C@H](N)C(=O)O,-56.4%,nt,nt,nt,nt,nt
Cc1ccn2c(NC3CCCCC3)c(-c3ccc(C)o3)nc2c1,nt,nt,nt,?,11.1%,nt
CCCCCCCC1(C)NC(=O)NC1=O (stereo not given),8.0%,-9.8%,nt,-9.7%,11.2%,2.6%
CC(C)(C)c1ccc(OCC(=O)NNC(=S)NC(=O)c2ccco2)c(Br)c1,-4.3%,?,28.2µM*,?,?,-25.4%
O=C(OCC1OC(n2ncc(=O)[nH]c2=O)C(OC(=O)c2ccccc2)C1OC(=O)c1ccccc1)c1ccccc1 (stereo not given),-0.6%,?,18.1%[12.7 µM],50.1µM*,18.8%,50.1µM*
CNC(=O)c1ccc2nc(-c3cccc(C)c3)c(-c3cccc(C)c3)nc2c1,nt,nt,nt,-20.8%[57.1 µM],4.6%[57 µM],nt
CC1CCCCC1NC(=O)c1cc2ccccc2o1 (stereo not given),-13.9%,29.9µM*,?,-13.5%[57.1 µM],30.7%,-37.9%
O=[N+]([O-])c1ccc(Cl)cc1Sc1cccc2cccnc12,15.8%,-7.6%,-4.1%[59 µM],-6.8%,6.6%,-5.8%
COC(=O)C1=C(O)/C(=C\c2sccc2C)N=C1C,5.5%,-2.5%,17.1%,-4.3%,12.3%,-21.7%
CC1(C)Cc2noc(N)c2C(C)(C)N1O,?,-0.6%,?,31.6µM*,16.6%,-7.0%
